# Results taken from ChEMBL document CHEMBL3988442, “University of Dundee, Small-Polar-MMV Screening Library” (2021).
# For some assays here: Potency and affinity values are given separately.
# What was measured:
# Parameters in all cases: scale not given: direction of the effect not stated beside the values
# [1] = target: Protein translocase subunit SecA (Escherichia coli (strain K12)) (UniProt P10408); test: Assay to Identify E. coli SecA ATPase Inhibitors; assay type: functional; conditions: 30 µM
# [2] = target: T1, Ubiquitin-activating enzyme e1, putative (Leishmania donovani (strain BPK282A1)) (UniProt E9BSI1); test: Leishmania donovani Ubiquitin Activating Enzyme (LdE1); assay type: functional; conditions: 30 µM
# T1 sequence (whole entry): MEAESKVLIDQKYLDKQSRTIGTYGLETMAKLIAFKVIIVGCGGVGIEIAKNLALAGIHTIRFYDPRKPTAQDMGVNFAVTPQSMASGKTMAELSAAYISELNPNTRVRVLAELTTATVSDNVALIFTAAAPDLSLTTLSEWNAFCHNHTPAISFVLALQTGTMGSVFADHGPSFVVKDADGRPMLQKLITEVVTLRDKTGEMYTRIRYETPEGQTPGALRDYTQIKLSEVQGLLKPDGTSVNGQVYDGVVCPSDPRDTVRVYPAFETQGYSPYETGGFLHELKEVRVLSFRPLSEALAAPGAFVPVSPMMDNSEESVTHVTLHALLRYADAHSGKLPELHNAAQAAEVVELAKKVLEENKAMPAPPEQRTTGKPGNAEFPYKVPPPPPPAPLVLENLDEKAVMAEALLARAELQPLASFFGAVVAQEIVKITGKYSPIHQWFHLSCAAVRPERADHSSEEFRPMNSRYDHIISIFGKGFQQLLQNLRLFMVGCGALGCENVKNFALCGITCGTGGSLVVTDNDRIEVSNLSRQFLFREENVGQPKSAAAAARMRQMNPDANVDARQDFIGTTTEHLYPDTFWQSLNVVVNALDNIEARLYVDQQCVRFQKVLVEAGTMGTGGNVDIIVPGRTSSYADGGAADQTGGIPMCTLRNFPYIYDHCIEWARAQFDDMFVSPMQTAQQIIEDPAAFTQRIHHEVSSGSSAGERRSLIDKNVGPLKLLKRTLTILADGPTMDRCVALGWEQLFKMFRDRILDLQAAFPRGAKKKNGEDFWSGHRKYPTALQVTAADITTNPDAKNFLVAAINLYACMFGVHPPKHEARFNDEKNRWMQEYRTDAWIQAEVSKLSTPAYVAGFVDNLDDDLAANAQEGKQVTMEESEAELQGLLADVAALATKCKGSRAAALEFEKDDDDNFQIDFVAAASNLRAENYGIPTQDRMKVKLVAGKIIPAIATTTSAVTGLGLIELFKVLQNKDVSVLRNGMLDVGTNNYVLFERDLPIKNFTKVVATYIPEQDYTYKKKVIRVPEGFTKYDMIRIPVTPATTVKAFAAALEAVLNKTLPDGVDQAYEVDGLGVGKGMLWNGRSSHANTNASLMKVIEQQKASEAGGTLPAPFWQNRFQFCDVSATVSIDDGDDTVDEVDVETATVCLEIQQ
# [3] = target: AMP-activated protein kinase, AMPK (Homo sapiens) (UniProt P54646+O43741+P54619+Q9UGJ0+Q9Y478+Q13131+Q9UGI9); test: AMP-dependent Kinase enzyme assay. An in vitro enzyme assay that detects ADP turnover that is directly proportional to AMPK activity. This uses naive AMPK that is activated during the assay with MK-8722; assay type: functional; conditions: 30 µM
# [4] = target: Sialic acid-binding Ig-like lectin 9 (Homo sapiens) (UniProt Q9Y336); test: Hs-Siglec9 ALPHAscreen SOP 20170721; conditions: 10 µM
# Trypanosoma cruzi = test: Trypanosoma cruzi phosphomannomutase and mannose-1-phosphate guanylyltransferase assay; assay type: functional; conditions: 10 µM
# [5] = target: T2, Arginase-2, mitochondrial (Homo sapiens) (UniProt P78540); test: in vitro enzyme assay to detect the production of urea directly proportional to the activity of Arginase II; assay type: functional; conditions: 33.3 µM; note: in the data most compounds retested in dose-response had high values
# T2 sequence (whole entry): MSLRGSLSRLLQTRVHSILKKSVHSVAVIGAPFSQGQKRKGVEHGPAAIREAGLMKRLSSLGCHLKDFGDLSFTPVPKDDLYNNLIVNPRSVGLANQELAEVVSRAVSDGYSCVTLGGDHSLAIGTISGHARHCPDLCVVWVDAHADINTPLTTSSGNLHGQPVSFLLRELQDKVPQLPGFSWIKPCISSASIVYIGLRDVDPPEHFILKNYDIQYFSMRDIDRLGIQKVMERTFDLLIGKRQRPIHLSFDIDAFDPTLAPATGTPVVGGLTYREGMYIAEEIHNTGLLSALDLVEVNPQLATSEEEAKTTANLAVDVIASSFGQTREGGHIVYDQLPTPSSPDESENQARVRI
# [6] = target: T3, Proteasome subunit beta (Trypanosoma cruzi) (UniProt O96673); test: Trypanosoma cruzi proteasome chymotrypsin-like activity (TcProtChymo) assay.; note: in the data most compounds retested in dose-response had high values; assay type: functional; conditions: 9.37 µM
# T3 sequence (whole entry): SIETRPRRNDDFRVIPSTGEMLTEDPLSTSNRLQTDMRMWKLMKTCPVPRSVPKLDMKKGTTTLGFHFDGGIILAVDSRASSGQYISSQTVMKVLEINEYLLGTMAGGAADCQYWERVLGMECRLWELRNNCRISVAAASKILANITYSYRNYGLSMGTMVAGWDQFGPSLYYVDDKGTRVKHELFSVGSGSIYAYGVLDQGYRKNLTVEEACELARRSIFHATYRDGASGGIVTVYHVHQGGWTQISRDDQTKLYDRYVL
# Homo sapiens = species: Homo sapiens; test: To identify inhibition of the IFN signalling (Jak-Stat) pathway via expression of an eGFP reporter gene under the control of an IFN-stimulated response element (ISRE) containing MxA promoter.; assay type: functional; conditions: 30 µM
# [7] = target: T4, Tyrosyl-tRNA synthetase, putative (Trypanosoma cruzi (strain CL Brener)) (UniProt Q4DSP6); test: Trypanosoma cruzi tyrosyl tRNA synthetase (TcYRS) _High Tyrosine SOP; assay type: functional; conditions: 30 µM; note: in the data most compounds retested in dose-response had high values
# T4 sequence (whole entry): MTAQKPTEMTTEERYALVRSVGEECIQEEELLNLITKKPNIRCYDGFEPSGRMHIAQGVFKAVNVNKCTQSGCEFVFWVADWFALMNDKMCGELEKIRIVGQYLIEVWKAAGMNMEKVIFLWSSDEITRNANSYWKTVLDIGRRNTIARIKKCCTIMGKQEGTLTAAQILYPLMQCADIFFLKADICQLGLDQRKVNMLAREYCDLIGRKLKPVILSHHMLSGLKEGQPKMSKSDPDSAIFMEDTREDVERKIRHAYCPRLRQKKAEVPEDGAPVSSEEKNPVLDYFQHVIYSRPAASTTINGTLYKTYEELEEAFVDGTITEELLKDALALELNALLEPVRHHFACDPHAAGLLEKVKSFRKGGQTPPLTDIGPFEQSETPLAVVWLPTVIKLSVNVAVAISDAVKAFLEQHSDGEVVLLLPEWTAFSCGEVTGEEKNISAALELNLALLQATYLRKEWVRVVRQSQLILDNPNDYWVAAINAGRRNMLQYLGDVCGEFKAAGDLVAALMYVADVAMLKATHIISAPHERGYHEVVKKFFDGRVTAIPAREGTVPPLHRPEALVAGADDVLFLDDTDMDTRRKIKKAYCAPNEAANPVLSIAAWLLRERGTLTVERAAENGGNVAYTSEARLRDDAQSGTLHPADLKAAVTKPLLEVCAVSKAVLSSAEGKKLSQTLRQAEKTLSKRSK
# [8] = target: T4, Tyrosyl-tRNA synthetase, putative (Trypanosoma cruzi (strain CL Brener)); test: Trypanosoma cruzi tyrosyl tRNA synthetase (TcYRS) SOP; assay type: functional; conditions: 30 µM
# [9] = target: Chromo domain-containing protein 1 (Saccharomyces cerevisiae (strain ATCC 204508 / S288c) (Baker's yeast)) (UniProt P32657); test: ScCHD-1 Enzyme Inhibition Assay; assay type: functional; conditions: 30 µM; note: in the data most compounds retested in dose-response had high values
# Chain of Chromo domain-containing protein 1 (Saccharomyces cerevisiae (strain ATCC 204508 / S288c) (Baker's yeast)) (P32657 whole entry, the tested form may be a part): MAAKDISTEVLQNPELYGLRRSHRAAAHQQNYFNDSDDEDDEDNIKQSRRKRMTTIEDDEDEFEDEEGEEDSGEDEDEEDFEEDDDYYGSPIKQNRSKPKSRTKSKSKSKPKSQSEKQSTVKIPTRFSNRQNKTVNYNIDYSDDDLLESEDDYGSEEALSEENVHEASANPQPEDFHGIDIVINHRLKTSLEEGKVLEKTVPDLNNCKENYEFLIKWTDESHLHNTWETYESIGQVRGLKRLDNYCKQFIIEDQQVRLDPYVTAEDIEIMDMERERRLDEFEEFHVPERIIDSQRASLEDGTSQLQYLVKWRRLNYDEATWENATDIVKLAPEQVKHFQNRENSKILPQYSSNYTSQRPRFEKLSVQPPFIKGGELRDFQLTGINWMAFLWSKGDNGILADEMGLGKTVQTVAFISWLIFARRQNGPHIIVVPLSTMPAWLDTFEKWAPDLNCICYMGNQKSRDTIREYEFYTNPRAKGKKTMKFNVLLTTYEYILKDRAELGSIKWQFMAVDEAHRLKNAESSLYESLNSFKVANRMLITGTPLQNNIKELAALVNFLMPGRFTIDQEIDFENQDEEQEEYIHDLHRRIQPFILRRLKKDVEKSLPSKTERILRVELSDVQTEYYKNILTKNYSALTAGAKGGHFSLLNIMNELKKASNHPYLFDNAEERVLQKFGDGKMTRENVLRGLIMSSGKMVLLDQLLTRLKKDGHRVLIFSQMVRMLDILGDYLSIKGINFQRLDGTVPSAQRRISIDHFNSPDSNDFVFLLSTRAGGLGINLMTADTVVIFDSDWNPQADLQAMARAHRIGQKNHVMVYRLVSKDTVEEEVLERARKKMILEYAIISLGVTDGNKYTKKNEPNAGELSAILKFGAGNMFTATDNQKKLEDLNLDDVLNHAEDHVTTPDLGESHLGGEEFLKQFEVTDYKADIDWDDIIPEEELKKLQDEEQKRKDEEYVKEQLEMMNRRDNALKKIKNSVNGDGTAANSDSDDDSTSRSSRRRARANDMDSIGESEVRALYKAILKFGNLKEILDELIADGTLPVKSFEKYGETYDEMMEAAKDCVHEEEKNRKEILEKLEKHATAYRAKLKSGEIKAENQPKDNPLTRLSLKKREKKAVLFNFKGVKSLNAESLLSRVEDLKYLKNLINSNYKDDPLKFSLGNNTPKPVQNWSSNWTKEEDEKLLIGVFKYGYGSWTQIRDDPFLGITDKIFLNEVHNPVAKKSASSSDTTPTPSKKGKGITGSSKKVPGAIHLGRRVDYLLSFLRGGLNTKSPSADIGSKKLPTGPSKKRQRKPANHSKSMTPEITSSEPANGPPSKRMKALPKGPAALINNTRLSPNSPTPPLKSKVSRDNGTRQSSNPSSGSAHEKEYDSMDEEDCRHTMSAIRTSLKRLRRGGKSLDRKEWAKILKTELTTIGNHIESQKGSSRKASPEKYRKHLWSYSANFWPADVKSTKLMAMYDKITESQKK
# Chain of Protein translocase subunit SecA (Escherichia coli (strain K12)) (P10408 whole entry): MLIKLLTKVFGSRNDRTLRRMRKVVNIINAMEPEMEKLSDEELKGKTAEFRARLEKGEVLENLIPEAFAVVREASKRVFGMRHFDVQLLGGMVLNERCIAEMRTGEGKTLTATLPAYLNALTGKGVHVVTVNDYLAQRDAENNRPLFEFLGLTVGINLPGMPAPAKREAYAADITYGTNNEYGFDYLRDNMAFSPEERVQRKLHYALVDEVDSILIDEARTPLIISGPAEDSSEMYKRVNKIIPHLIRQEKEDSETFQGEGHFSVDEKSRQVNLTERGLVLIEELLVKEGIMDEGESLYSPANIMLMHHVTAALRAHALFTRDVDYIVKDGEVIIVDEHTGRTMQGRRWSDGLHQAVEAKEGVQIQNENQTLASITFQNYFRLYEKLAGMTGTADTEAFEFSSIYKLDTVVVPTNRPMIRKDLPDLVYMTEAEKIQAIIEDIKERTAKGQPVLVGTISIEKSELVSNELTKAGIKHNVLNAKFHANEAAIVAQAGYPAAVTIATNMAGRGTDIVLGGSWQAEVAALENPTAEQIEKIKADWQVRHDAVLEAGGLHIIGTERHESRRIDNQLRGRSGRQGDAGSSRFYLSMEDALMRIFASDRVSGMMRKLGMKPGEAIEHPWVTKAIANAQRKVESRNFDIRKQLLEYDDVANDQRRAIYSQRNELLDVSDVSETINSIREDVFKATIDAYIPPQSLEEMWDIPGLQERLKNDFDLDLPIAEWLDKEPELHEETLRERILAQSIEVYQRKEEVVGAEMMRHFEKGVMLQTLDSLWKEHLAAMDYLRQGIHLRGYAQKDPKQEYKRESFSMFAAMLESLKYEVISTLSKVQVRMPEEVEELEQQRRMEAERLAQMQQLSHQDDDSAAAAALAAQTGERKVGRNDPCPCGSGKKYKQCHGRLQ
# Chain of Sialic acid-binding Ig-like lectin 9 (Homo sapiens) (Q9Y336 whole entry): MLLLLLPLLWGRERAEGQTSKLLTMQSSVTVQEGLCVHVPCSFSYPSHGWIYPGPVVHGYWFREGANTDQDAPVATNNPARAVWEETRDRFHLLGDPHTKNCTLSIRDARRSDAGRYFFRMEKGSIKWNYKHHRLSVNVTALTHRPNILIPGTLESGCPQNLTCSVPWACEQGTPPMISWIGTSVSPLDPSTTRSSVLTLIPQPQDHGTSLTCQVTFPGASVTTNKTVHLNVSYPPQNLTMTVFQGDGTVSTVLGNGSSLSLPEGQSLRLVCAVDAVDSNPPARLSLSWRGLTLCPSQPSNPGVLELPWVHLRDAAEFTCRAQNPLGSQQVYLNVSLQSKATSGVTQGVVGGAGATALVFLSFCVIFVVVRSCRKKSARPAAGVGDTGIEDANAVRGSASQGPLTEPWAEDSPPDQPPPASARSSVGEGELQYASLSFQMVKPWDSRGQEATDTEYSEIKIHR
Structure (SMILES),Percent Effect [1] [%],Percent Effect [2] [%],Percent Effect [3] [%],Percent Effect [4] [%],Percent Effect (Trypanosoma cruzi) [%],Percent Effect [5] [%],Percent Effect [6] [%],Percent Effect (Homo sapiens) [%],Percent Effect [7] [%],Percent Effect [8] [%],Percent Effect [9] [%]
COc1cc(NC(=O)Cn2ccc3sc(C)cc3c2=O)cc(OC)c1,0.749,0,8.38,5.78,-5.42,17.4,7.49,2.45,1.06,11.5,-0.379
Cc1nc(C)n(CC2CCCN2CCOc2ccc(C#N)cc2)n1 (stereo unspecified),-3.7,2.53,-2.42,10.4,7.27,1.9,1.06,17.9,6.4,11.4,-5.17
CN(C)C(=O)c1nc2c(s1)CCN(C(=O)c1ccc(Cl)cc1)CC2,-2.69,18.7,-9.31,-1.54,2.7,-29.6,10.4,-8.27,9.38,30,-12.2
COCCN(C)C[C@@H]1CN(C(=O)c2ccoc2)C[C@@H]1CO,-3.19,2.7,-0.15,1.89,6.56,-1.43,5.34,4.14,6.88,9.76,-2.44
COCCCN(C)C1CCCN(Cc2noc(C)n2)C1 (stereo unspecified),-1.35,2.7,-5.43,12.9,4.18,-0.554,-3.05,11.9,3.96,15.8,-1.13
CCNC(=O)N1CCN(Cc2nc3ccccc3[nH]2)[C@@H]2CS(=O)(=O)C[C@@H]21,-3.35,5.41,-2.19,-3.56,-4.2,2.23,15.2,1.54,4.3,11.1,-3.76
Cc1nc(-c2ccsc2)ccc1C(=O)NCCN1CCOCC1,-6.91,10.5,-3.72,7.24,4.32,-0.383,8.02,1.25,6.37,19.5,-8.61
CCOCC(O)CN1CCN(C(=O)c2ccccc2Cl)CC1 (stereo unspecified),-5.28,5.26,5.55,2.24,0,2.3,-3.17,-0.893,1.47,7.32,4.97
Cc1ccccc1CN1CCCN(C2CCOC2=O)CC1 (stereo unspecified),-1.89,-18.9,-9.35,10.9,-3.3,1.2,10.4,0.38,2.46,3.7,1.51
Cc1ccc(F)cc1S(=O)(=O)N(C)CC(N)=O,-2.13,11,-2.95,2.8,-1.19,-2.79,14.8,-1.31,9.38,16.1,-0.907
COCc1noc(C2(c3ccc(Br)cc3)CCOCC2)n1,-2.85,-2.7,1.95,-4.39,-6.95,1.91,9.83,4.48,-1.59,4.88,-3.06
Cc1cnn(CC2CCCN2Cc2coc(-c3cccs3)n2)c1 (stereo unspecified),-6.03,0,3.45,-6.51,-1.37,0.909,1.77,5.98,2.15,10,-1.19
CCc1nc(C2CCCN2CC(=O)Nc2c(C)n[nH]c2C)no1 (stereo unspecified),1.31,-2.6,-3.26,6.7,-5.62,5.34,3.38,16.5,1.94,7.32,-0.363
CCC1CN(C(=O)c2ccc(=O)[nH]c2)CCC(=O)N1Cc1ccccc1 (stereo unspecified),-1.75,4.17,-3.51,-12.5,-3.21,3.09,14,14.1,0,2.56,-2.44
COc1cc(CNCc2ccc(C(C)O)cc2)cc2c1OCO2 (stereo unspecified),-4.95,18.9,2.1,10.4,8.45,0.185,20.8,15.6,9.9,28.1,-9.5
CC(NC(=O)NCCCn1ccnc1)c1ccc2c(c1)OCCCO2 (stereo unspecified),-3.41,2.7,-7.49,-2.67,-8.08,5.36,-0.539,12.7,1.98,1.22,2.18
